Measurements published in PubChem BioAssay (NCATS).
Inconclusive results are not listed. The source made the active and inactive calls. The call rests on the fitted dose curve; in most records, active means well fitted inhibition curve with a large enough effect; inconclusive means small, poorly fitted or top-dose-only effect; inactive means flat fitted curve, though single readings scatter.

Key:
Test in all cases: qHTS profiling for inhibitors of Plasmodium falciparum proliferation (AID 504749); further: nearly all actives have a fitted effect of over 60% in size
Conditions in all cases: P. falciparum in erythrocytes, SYBR Green DNA, 72 h; series mostly up to 12.8 µM
3D7 = tested on: 3D7
Procedure, shortened: (§1)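 Infected RBCs, 0.3% parasitemia/2.5% Hct final; cpd 72 h, 37 C, 5% CO2; lysis buffer with saponin/triton/SYBR Green I, o/n RT dark; FI 485/535; norm. to artemisinin (0.29 uM) and DMSO.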

AS120 = tested on: AS120
Procedure, shortened: as §1

CP192 = tested on: CP192
Procedure, shortened: as §1

CP217 = tested on: CP217
Procedure, shortened: as §1

CP250 = tested on: CP250
Procedure, shortened: as §1

CP252 = tested on: CP252
Procedure, shortened: as §1

CP268 = tested on: CP268
Procedure, shortened: as §1

CP269 = tested on: CP269
Procedure, shortened: as §1

CP297 = tested on: CP297
Procedure, shortened: as §1

CP305 = tested on: CP305
Procedure, shortened: as §1

CP315 = tested on: CP315
Procedure, shortened: as §1

CP329 = tested on: CP329
Procedure, shortened: as §1

DFO2036 = tested on: DFO2036
Procedure, shortened: as §1

DIV14 = tested on: DIV14
Procedure, shortened: as §1

ECU = tested on: ECU
Procedure, shortened: as §1

HB3 = tested on: HB3
Procedure, shortened: as §1

N140 = tested on: N140
Procedure, shortened: as §1

PC15 = tested on: PC15
Procedure, shortened: as §1

PC49 = tested on: PC49
Procedure, shortened: as §1

TAB113 = tested on: TAB113
Procedure, shortened: as §1

Measured: Potency

C1CCN2C[C@@H]3C[C@@H](CN4CCCC[C@H]34)[C@H]2C1
inactive: 3D7 | AS120 | CP192 | CP217 | CP250 | CP252 | CP268 | CP269 | CP297 | CP305 | CP315 | CP329 | DFO2036 | DIV14 | ECU | HB3 | N140 | PC15 | PC49 | TAB113

NCc1ccccc1CC(=O)N[C@@H]1C(=O)N2C(C(=O)O)=C(CSc3nnnn3CC(=O)O)CS[C@@H]12
inactive: 3D7 | AS120 | CP192 | CP217 | CP250 | CP252 | CP268 | CP269 | CP297 | CP305 | CP315 | CP329 | DFO2036 | DIV14 | ECU | HB3 | N140 | PC15 | PC49 | TAB113

Cc1onc(-c2ccccc2Cl)c1C(=O)N[C@H]1C(=O)N2[C@H]1SC(C)(C)[C@H]2C(=O)O
inactive: 3D7 | AS120 | CP192 | CP217 | CP250 | CP252 | CP268 | CP269 | CP297 | CP305 | CP315 | CP329 | DFO2036 | DIV14 | ECU | HB3 | N140 | PC15 | PC49 | TAB113

CCN1CCC[C@@H](OC(=O)C(c2ccccc2)c2ccccc2)C1
inactive: 3D7 | AS120 | CP192 | CP217 | CP250 | CP268 | CP269 | CP297 | CP305 | CP315 | CP329 | DFO2036 | ECU | HB3 | TAB113

CN[C@H]1[C@@H](O)[C@@H](NC)[C@@H]2O[C@@]3(O)C(=O)C[C@@H](C)O[C@H]3O[C@H]2[C@H]1O
inactive: 3D7 | AS120 | CP192 | CP217 | CP250 | CP252 | CP268 | CP269 | CP297 | CP305 | CP315 | CP329 | DFO2036 | DIV14 | ECU | HB3 | N140 | PC15 | PC49 | TAB113

CC(=O)OCC(=O)[C@@]12OC(C)(C)O[C@@H]1C[C@H]1[C@H]3C[C@H](F)C4=CC(=O)C=C[C@@]4(C)[C@]3(F)[C@H](O)C[C@@]12C
inactive: 3D7 | AS120 | CP192 | CP217 | CP250 | CP252 | CP268 | CP269 | CP297 | CP305 | CP315 | CP329 | DFO2036 | DIV14 | ECU | HB3 | N140 | PC15 | PC49 | TAB113

CC[C@H]1NC(=O)c2cc(S(N)(=O)=O)c(Cl)cc2N1
inactive: 3D7 | AS120 | CP192 | CP217 | CP250 | CP252 | CP268 | CP269 | CP297 | CP305 | CP315 | CP329 | DFO2036 | DIV14 | ECU | HB3 | N140 | PC15 | PC49 | TAB113

COc1ccc(OC)c([C@H](O)CNC(=O)CN)c1
inactive: 3D7 | AS120 | CP192 | CP217 | CP250 | CP252 | CP268 | CP269 | CP297 | CP305 | CP315 | CP329 | DFO2036 | DIV14 | ECU | HB3 | N140 | PC15 | PC49 | TAB113

CC(=O)O[C@H]1C[C@@]2(C)[C@H](C[C@@H](O)[C@H]3[C@@]4(C)CC[C@@H](O)[C@@H](C)[C@H]4CC[C@@]32C)C1=C(CCC=C(C)C)C(=O)O
inactive: 3D7 | AS120 | CP192 | CP217 | CP250 | CP252 | CP268 | CP269 | CP297 | CP305 | CP315 | CP329 | DFO2036 | DIV14 | ECU | HB3 | N140 | PC15 | PC49 | TAB113

CC(C)(C)NC(=O)[C@@H]1CC[C@@H]2[C@@H]3CC[C@@H]4NC(=O)C=C[C@@]4(C)[C@H]3CC[C@]21C
inactive: 3D7 | AS120 | CP192 | CP217 | CP250 | CP252 | CP268 | CP269 | CP297 | CP305 | CP315 | CP329 | DFO2036 | DIV14 | ECU | HB3 | N140 | PC15 | PC49 | TAB113

Cc1ncc([N+](=O)[O-])n1C[C@H](O)CCl
inactive: 3D7 | AS120 | CP192 | CP217 | CP250 | CP252 | CP268 | CP269 | CP297 | CP305 | CP315 | CP329 | DFO2036 | DIV14 | ECU | HB3 | N140 | PC15 | PC49 | TAB113
